Experimental findings from ChEMBL document CHEMBL1961873, “Compounds: GSK PKIS; Assays: Nanosyn kinase panel” (2012) are described below.

For test [1], the target named is Sphingosine kinase 1 (Homo sapiens) (UniProt Q9NYA1). Particulars: at 1 µM.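 Also: mean SPHK1 inhibition value reported from the GSK PKIS kinase panel screen.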
The target of test [2] is T1, Sphingosine kinase 2 (Homo sapiens) (UniProt Q9NRA0).
T1 sequence (whole entry): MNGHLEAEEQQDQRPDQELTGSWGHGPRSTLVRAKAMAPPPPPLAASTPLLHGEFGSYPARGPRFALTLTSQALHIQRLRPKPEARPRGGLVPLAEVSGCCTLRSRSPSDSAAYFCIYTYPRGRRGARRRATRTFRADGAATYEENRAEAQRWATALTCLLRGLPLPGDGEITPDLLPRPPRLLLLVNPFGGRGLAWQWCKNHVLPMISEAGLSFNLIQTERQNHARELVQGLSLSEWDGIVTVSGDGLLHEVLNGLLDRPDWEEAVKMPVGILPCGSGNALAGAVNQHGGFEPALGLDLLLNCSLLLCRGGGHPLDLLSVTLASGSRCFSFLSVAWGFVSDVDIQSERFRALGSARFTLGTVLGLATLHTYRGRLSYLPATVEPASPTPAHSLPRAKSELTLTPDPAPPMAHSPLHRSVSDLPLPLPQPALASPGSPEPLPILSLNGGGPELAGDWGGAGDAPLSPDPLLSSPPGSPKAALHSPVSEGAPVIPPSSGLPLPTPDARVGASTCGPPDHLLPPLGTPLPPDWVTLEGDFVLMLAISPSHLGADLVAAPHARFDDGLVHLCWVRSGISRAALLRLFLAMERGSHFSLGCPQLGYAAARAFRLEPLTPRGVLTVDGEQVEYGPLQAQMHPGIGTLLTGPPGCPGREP
The conditions noted are these: at 0.1 µM.

For test [3], the target named is T1, Sphingosine kinase 2 (Homo sapiens). Particulars: at 1 µM.
Test [4] has as its target Casein kinase II subunit alpha (Homo sapiens) (UniProt P68400). Particulars: at 0.1 µM.
For test [5] the target is unchanged. The conditions noted are these: at 1 µM.
Test [6] addresses T2, Inhibitor of nuclear factor kappa-B kinase subunit alpha (Homo sapiens) (UniProt O15111).
T2 sequence (whole entry): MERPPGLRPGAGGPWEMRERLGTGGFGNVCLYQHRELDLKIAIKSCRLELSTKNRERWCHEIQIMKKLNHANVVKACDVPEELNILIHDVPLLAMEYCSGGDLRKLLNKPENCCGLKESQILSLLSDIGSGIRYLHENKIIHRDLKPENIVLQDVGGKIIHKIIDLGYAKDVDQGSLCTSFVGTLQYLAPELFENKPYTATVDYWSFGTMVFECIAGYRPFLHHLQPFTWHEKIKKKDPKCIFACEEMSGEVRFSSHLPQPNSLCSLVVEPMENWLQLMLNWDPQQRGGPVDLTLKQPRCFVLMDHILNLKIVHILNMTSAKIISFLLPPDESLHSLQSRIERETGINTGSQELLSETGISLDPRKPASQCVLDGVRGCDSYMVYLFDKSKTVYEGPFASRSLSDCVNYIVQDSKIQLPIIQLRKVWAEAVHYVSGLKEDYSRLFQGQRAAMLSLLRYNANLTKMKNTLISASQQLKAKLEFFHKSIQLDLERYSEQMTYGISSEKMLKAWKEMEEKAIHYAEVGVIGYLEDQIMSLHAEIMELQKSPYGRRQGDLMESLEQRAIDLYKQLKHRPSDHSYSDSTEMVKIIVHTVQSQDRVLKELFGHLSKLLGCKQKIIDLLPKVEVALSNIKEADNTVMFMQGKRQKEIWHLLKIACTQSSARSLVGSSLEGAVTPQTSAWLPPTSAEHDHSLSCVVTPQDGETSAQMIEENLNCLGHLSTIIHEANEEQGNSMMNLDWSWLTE
Particulars: at 0.1 µM.

Test [7] concerns the target T2, Inhibitor of nuclear factor kappa-B kinase subunit alpha (Homo sapiens). The conditions noted are these: at 1 µM.
Test [8] deals with T3, Inhibitor of nuclear factor kappa-B kinase subunit beta (Homo sapiens) (UniProt O14920).
T3 sequence (whole entry): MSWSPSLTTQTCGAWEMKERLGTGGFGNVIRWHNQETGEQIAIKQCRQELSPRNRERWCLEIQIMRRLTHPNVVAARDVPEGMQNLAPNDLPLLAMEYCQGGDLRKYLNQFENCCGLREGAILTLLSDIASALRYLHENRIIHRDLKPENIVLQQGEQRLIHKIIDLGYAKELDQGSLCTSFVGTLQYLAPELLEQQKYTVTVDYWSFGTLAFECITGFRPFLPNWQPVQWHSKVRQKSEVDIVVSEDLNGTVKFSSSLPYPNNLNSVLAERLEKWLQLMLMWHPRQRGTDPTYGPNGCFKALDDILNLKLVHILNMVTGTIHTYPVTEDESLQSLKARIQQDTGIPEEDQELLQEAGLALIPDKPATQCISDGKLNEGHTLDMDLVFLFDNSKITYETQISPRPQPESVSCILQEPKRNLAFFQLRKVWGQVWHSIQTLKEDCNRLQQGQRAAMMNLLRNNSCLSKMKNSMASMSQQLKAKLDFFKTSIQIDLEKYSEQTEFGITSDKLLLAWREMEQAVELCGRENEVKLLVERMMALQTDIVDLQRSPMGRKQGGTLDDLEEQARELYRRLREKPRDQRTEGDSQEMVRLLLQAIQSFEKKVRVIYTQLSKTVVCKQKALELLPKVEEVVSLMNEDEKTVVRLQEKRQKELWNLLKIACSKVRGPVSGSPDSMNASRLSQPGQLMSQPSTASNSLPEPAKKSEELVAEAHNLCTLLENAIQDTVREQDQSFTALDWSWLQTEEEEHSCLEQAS
Particulars: at 0.1 µM.

The target in test [9] is T3, Inhibitor of nuclear factor kappa-B kinase subunit beta (Homo sapiens). Particulars: at 1 µM.
Test [10] has as its target T4, Inhibitor of nuclear factor kappa-B kinase subunit epsilon (Homo sapiens) (UniProt Q14164).
T4 sequence (whole entry): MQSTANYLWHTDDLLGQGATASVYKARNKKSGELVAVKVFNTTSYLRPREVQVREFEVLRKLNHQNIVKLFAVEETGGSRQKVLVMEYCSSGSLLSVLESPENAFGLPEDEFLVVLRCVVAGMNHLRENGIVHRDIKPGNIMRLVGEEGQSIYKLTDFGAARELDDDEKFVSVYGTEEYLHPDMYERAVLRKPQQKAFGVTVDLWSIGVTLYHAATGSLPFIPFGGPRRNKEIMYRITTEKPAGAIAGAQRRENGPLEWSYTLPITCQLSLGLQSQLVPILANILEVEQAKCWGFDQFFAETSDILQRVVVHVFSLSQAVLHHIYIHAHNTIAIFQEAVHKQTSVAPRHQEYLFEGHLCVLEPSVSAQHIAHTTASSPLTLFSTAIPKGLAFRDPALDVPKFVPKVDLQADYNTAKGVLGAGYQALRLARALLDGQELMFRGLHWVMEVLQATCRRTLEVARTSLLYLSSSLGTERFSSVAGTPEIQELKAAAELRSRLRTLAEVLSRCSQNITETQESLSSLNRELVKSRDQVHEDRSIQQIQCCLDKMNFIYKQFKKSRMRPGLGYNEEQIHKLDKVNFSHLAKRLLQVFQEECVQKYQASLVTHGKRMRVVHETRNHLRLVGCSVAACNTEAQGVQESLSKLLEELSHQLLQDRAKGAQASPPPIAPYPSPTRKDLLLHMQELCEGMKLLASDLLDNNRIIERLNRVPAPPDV
The conditions noted are these: at 0.1 µM.

Test [11] deals with T4, Inhibitor of nuclear factor kappa-B kinase subunit epsilon (Homo sapiens). The conditions noted are these: at 1 µM.
The target in test [12] is T5, Serine/threonine-protein kinase Nek1 (Homo sapiens) (UniProt Q96PY6).
T5 sequence (whole entry): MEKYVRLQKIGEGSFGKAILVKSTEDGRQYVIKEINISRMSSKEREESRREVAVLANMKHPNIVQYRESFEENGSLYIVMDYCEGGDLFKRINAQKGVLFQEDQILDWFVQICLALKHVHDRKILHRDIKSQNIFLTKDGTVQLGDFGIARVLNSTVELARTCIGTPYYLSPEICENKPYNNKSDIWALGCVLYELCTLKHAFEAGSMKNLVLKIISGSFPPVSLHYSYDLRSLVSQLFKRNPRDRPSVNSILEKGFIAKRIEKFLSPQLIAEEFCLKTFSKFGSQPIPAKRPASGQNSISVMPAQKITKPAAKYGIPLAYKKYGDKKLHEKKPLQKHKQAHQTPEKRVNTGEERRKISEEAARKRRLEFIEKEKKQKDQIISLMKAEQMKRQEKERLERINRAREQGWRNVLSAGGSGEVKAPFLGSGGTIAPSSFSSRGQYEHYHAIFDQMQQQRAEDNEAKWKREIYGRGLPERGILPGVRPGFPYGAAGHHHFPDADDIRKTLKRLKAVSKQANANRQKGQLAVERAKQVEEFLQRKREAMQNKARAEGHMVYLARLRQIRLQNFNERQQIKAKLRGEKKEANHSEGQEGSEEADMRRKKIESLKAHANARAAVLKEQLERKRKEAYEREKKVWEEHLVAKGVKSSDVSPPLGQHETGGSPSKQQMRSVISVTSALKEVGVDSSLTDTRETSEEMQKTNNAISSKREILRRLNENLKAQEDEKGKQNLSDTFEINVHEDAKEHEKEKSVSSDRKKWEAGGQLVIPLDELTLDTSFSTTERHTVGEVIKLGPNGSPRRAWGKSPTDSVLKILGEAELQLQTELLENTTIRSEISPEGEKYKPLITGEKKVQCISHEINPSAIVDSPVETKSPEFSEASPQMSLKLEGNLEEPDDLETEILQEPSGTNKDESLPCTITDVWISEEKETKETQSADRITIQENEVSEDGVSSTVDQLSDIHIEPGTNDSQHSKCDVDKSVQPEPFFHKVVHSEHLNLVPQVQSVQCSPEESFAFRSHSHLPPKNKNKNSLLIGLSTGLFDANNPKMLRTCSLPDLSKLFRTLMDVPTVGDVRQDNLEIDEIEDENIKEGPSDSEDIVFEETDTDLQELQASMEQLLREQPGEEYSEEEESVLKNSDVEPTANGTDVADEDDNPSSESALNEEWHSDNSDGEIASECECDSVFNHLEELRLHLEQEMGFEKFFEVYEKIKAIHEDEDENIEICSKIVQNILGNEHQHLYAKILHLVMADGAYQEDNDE
Particulars: at 0.1 µM.

For test [13], the target named is T5, Serine/threonine-protein kinase Nek1 (Homo sapiens). The conditions noted are these: at 1 µM.
Test [14] deals with T6, Serine/threonine-protein kinase Nek2 (Homo sapiens) (UniProt P51955).
T6 sequence (whole entry): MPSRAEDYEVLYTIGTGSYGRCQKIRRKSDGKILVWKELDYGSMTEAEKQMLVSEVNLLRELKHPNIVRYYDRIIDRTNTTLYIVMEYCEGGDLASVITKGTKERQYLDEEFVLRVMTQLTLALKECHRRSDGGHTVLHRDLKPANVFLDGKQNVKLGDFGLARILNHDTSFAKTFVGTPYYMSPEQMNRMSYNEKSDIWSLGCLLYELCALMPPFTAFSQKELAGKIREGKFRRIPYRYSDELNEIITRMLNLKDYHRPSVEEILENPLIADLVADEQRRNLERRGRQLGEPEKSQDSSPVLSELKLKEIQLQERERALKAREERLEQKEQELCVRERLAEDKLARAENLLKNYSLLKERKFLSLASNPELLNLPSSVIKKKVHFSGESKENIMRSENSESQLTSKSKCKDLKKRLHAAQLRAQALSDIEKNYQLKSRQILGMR
The conditions noted are these: at 0.1 µM.

The target in test [15] is T6, Serine/threonine-protein kinase Nek2 (Homo sapiens). The conditions noted are these: at 1 µM.
Test [16] concerns the target Serine/threonine-protein kinase Nek6 (Homo sapiens) (UniProt Q9HC98). Particulars: at 0.1 µM.
The target is the same in test [17]. The conditions noted are these: at 1 µM.
The target in test [18] is Serine/threonine-protein kinase Nek7 (Homo sapiens) (UniProt Q8TDX7). The conditions noted are these: at 0.1 µM.
Test [19] has the same target. The conditions noted are these: at 1 µM.
The target of test [20] is T7, Serine/threonine-protein kinase Nek9 (Homo sapiens) (UniProt Q8TD19).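 Also: reported value is the mean percent inhibition of NEK9.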
T7 sequence (whole entry): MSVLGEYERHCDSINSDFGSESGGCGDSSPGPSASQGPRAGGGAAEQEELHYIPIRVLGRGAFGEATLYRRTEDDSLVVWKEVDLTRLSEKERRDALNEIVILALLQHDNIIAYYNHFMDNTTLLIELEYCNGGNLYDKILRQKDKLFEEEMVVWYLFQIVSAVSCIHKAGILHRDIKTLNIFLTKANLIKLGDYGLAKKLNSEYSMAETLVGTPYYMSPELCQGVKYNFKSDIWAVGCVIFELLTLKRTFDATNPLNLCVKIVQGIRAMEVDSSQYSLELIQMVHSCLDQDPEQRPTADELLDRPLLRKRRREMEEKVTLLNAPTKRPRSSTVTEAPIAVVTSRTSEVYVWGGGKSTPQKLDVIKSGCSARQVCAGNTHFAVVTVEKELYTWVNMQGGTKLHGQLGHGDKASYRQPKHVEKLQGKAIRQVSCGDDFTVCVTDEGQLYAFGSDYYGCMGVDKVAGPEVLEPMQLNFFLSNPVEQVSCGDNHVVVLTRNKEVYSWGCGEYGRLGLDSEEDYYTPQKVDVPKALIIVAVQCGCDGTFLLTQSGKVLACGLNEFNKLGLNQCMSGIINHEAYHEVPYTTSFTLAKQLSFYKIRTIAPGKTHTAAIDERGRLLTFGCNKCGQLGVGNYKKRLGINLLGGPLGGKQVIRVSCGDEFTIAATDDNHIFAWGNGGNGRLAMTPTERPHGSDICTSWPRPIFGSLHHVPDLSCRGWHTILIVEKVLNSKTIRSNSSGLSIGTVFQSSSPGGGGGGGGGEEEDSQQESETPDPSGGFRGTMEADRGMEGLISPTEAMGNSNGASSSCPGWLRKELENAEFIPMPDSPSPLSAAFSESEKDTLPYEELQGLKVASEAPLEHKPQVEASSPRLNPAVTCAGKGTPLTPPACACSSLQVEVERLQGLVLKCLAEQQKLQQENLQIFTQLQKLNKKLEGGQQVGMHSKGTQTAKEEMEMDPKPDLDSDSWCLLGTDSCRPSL
Particulars: at 0.1 µM.

Chain of Serine/threonine-protein kinase Nek6 (Homo sapiens) (Q9HC98 whole entry): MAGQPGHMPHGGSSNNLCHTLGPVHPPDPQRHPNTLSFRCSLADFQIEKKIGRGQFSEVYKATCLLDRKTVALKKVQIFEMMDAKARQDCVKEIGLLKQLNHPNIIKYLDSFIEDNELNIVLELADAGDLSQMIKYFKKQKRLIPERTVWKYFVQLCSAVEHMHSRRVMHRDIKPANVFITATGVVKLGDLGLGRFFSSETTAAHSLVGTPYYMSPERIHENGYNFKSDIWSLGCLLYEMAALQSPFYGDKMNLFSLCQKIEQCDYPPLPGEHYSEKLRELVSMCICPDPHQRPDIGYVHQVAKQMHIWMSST
Chain of Casein kinase II subunit alpha (Homo sapiens) (P68400 whole entry, looked up): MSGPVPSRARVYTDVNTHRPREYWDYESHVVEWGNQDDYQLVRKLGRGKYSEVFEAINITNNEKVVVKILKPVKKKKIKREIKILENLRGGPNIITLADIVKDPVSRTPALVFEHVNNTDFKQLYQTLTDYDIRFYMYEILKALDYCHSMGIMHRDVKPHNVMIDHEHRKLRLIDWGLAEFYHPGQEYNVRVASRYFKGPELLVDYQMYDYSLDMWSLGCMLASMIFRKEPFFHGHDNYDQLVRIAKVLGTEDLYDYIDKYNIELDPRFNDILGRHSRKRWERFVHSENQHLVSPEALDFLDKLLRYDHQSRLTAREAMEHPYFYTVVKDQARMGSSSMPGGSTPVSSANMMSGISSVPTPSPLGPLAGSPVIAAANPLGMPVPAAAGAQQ
Chain of Serine/threonine-protein kinase Nek7 (Homo sapiens) (Q8TDX7 whole entry, looked up): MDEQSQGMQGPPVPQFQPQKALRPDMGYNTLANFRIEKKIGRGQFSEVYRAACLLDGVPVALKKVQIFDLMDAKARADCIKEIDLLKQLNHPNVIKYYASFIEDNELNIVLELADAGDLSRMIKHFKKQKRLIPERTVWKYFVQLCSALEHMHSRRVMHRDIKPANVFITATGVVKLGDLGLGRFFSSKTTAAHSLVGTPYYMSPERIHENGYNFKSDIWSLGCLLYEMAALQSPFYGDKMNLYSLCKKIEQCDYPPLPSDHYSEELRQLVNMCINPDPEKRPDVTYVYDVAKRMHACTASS
Chain of Sphingosine kinase 1 (Homo sapiens) (Q9NYA1 whole entry): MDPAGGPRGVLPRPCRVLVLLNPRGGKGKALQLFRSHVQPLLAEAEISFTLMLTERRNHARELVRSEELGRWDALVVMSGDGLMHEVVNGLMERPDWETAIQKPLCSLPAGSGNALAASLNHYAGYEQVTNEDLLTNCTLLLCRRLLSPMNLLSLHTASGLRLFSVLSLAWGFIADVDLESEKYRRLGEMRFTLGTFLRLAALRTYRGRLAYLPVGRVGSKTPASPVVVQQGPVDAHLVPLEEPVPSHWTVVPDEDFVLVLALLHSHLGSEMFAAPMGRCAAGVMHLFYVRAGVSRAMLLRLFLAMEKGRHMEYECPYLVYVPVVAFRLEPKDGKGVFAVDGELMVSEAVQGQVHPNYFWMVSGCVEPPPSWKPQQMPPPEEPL

By inhibition is commonly meant the change of the read-out against control, counted positive when it falls. For the compound `CCS(=O)(=O)c1ccc(OC)c(Nc2ncc(-c3cccc(C(C)=O)c3)o2)c1`, the inhibition is -2.18% in test [1]; 0.25% in test [2]; 0.73% in [3]; 6.61% in test [4]; 21.6% in test [5]; -1.71% in test [6]. Also, the inhibition in test [7] is -1.11%; in test [8] it was 5.35%; in [9], 5.04%; in test [10], 6.89%; in [11] it was 5.1%; in test [12] it was 1.59%. In addition, the inhibition in test [13] is 4.9%; in test [14], 3.34%; in test [15], 2.2%; in test [16], 3.06%; in test [17] it was 3.18%; in [18], 2.79%. Besides, the values for the inhibition in [19] and in test [20] were 3.24% and 5.45%, respectively.
